# From the supplement of paper PMC8728848
# The sample as a whole holds a higher share of the strongest signals than the screen did.
# B1: PX9937A-bvu-521-23-521 (Bacteroides vulgatus) (protein)
# chain: LDLAPEDYYGAGNFWKEASQPKAFMLGLHAQLRSYYDMFYTLGELRGGTQRVGTSSLNTSLNYADIRSQNISEDIPGISNWNGLYSPIMQVNHFIQEVENGCTFLDDATRSRYLGQAYGMRALYYFMLYRTFGGVPLITKVDILDGKPSADKFYVERATPEATMEFIKADINKSENYFGNNTSFDAYDWSRYATLMLKAEIYMWAAKVSITGFTATGATDLQTAKTALSGIIGHFELMDNFASIFSCDNKKNTEIIFAMPFIEGEASNDGGRFLYQDAVFLGQAYGRNGKVIEKDTLNLKGTGGVFRDEYTEDFWKTFKEGDSRRDATFMEYYMKNDNGTLSEFGCVMKKRIGTINSNDNRIYISDIPVYRYADALLMMAEIENGLNNPCASYINEVRKRAYGDTFEENKYTEGSYAENELAILQERDKEFVSEGKRWFDVLRMHDASGRSLVFSANANYPGTNPILGTEEAYKMLWPVNIGTLNVNPLLTQTPGYGKK
# Assays:
# Test in all cases: glycan array binding signal (z-score within array); higher = stronger binding
# Settings in all cases: glycan notation: IUPAC condensed, linker removed
# Fuc(a1-2)Gal(b1-3)GlcNAc = molecular target: Fuc(a1-2)Gal(b1-3)GlcNAc
# Procedure, shortened: (§1)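 The Consortium for Functional Glycomics database supplied 3228 glycan arrays, of which those lacking an available protein sequence were dropped. The binding signal, a within-array Z-score, was averaged across arrays of the same protein sequence and across linkers. Negative scores can be read as non-binding.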
# [1] = molecular target: Fuc(a1-2)Gal(b1-4)GlcNAc(b1-2)Man(a1-3)[Fuc(a1-2)Gal(b1-4)GlcNAc(b1-2)Man(a1-6)]Man(b1-4)GlcNAc(b1-4)[Fuc(a1-6)]GlcNAc
# Procedure, shortened: as §1
# [2] = molecular target: Fuc(a1-2)Gal(b1-4)GlcNAc(b1-3)Gal(b1-4)GlcNAc(b1-2)Man(a1-3)[Fuc(a1-2)Gal(b1-4)GlcNAc(b1-3)Gal(b1-4)GlcNAc(b1-2)Man(a1-6)]Man(b1-4)GlcNAc(b1-4)GlcNAc
# Procedure, shortened: as §1
# [3] = molecular target: Fuc(a1-2)Gal(b1-4)GlcNAc(b1-3)[Fuc(a1-3)[Gal(b1-4)]GlcNAc(b1-6)]Gal(b1-4)Glc
# Procedure, shortened: as §1
# [4] = molecular target: Fuc(a1-2)Gal3S(b1-4)GlcNAc
# Procedure, shortened: as §1
# [5] = molecular target: Fuc(a1-2)[Gal(a1-3)]Gal(b1-3)GalNAc(b1-3)Gal(a1-4)Gal(b1-4)Glc
# Procedure, shortened: as §1
# [6] = molecular target: Fuc(a1-2)[Gal(a1-3)]Gal(b1-4)GlcNAc(b1-2)Man(a1-3)[Fuc(a1-2)[Gal(a1-3)]Gal(b1-4)GlcNAc(b1-2)Man(a1-6)]Man(b1-4)GlcNAc(b1-4)GlcNAc
# Procedure, shortened: as §1
# [7] = molecular target: Fuc(a1-2)[Gal(a1-3)]Gal(b1-4)GlcNAc(b1-3)GalNAc
# Procedure, shortened: as §1
# [8] = molecular target: Fuc(a1-2)[Gal(a1-3)]Gal(b1-4)[Fuc(a1-3)]GlcNAc(b1-3)GalNAc
# Procedure, shortened: as §1
# [9] = molecular target: Fuc(a1-2)[GalNAc(a1-3)]Gal(b1-4)GlcNAc(b1-3)[Fuc(a1-2)[GalNAc(a1-3)]Gal(b1-4)GlcNAc(b1-6)]GalNAc
# Procedure, shortened: as §1
# [10] = molecular target: Fuc(a1-2)[GalNAc(a1-3)]Gal(b1-4)GlcNAc(b1-6)GalNAc
# Procedure, shortened: as §1
# [11] = molecular target: Fuc(a1-2)[GalNAc(a1-4)]Gal(b1-4)GlcNAc
# Procedure, shortened: as §1
# [12] = molecular target: Gal(a1-3)Gal(b1-4)GlcNAc(b1-2)Man(a1-3)[Gal(a1-3)Gal(b1-4)GlcNAc(b1-2)Man(a1-6)]Man(b1-4)GlcNAc(b1-4)GlcNAc
# Procedure, shortened: as §1
# [13] = molecular target: Gal(a1-3)Gal(b1-4)[Fuc(a1-3)]GlcNAc(b1-2)Man(a1-3)[Gal(a1-3)Gal(b1-4)[Fuc(a1-3)]GlcNAc(b1-2)Man(a1-6)]Man(b1-4)GlcNAc(b1-4)GlcNAc
# Procedure, shortened: as §1
# [14] = molecular target: Gal(a1-3)[Gal(a1-4)]Gal(b1-4)GlcNAc
# Procedure, shortened: as §1
# Gal(b1-3)GlcNAc = molecular target: Gal(b1-3)GlcNAc
# Procedure, shortened: as §1
# Gal(b1-3)GlcNAc(b1-2)Man = molecular target: Gal(b1-3)GlcNAc(b1-2)Man
# Procedure, shortened: as §1
# [15] = molecular target: Gal(b1-3)GlcNAc(b1-3)Gal(b1-4)GlcNAc(b1-2)Man(a1-3)[Gal(b1-3)GlcNAc(b1-3)Gal(b1-4)GlcNAc(b1-2)Man(a1-6)]Man(b1-4)GlcNAc(b1-4)GlcNAc
# Procedure, shortened: as §1
# [16] = molecular target: Gal(b1-4)GlcNAc(b1-2)[Gal(b1-4)GlcNAc(b1-6)]Man(a1-6)[Gal(b1-4)GlcNAc(b1-2)Man(a1-3)]Man(b1-4)GlcNAc(b1-4)GlcNAc
# Procedure, shortened: as §1
# [17] = molecular target: Gal(b1-4)GlcNAc(b1-3)Gal(b1-4)GlcNAc(b1-3)Gal(b1-4)GlcNAc(b1-3)Gal(b1-4)GlcNAc(b1-3)Gal(b1-4)GlcNAc(b1-2)Man(a1-3)[Gal(b1-4)GlcNAc(b1-3)Gal(b1-4)GlcNAc(b1-3)Gal(b1-4)GlcNAc(b1-3)Gal(b1-4)GlcNAc(b1-3)Gal(b1-4)GlcNAc(b1-2)Man(a1-6)]Man(b1-4)GlcNAc(b1-4)GlcNAc
# Procedure, shortened: as §1
# [18] = molecular target: Gal(b1-4)GlcNAc(b1-6)[Gal(b1-3)]GalNAc
# Procedure, shortened: as §1
# [19] = molecular target: Gal(b1-4)GlcNAc(b1-6)[Gal(b1-4)GlcNAc(b1-3)]GalNAc
# Procedure, shortened: as §1
# Gal(b1-4)GlcNAc6P = molecular target: Gal(b1-4)GlcNAc6P
# Procedure, shortened: as §1
# Gal3S(b1-3)GalNAc = molecular target: Gal3S(b1-3)GalNAc
# Procedure, shortened: as §1
# [20] = molecular target: Gal3S(b1-4)[Fuc(a1-3)]GlcNAc6S
# Procedure, shortened: as §1
# Gal6S(b1-3)GlcNAc6S = molecular target: Gal6S(b1-3)GlcNAc6S
# Procedure, shortened: as §1
# GalNAc(b1-4)GlcNAc = molecular target: GalNAc(b1-4)GlcNAc
# Procedure, shortened: as §1
# [21] = molecular target: GlcNAc(b1-2)Man(a1-3)[GlcNAc(b1-4)][GlcNAc(b1-2)Man(a1-6)]Man(b1-4)GlcNAc(b1-4)[Fuc(a1-6)]GlcNAc
# Procedure, shortened: as §1
# GlcNAc(b1-3)Fuc = molecular target: GlcNAc(b1-3)Fuc
# Procedure, shortened: as §1
# [22] = molecular target: GlcNAc(b1-3)Gal(b1-4)GlcNAc(b1-2)Man(a1-3)[GlcNAc(b1-3)Gal(b1-4)GlcNAc(b1-2)Man(a1-6)]Man(b1-4)GlcNAc(b1-4)GlcNAc
# Procedure, shortened: as §1
binder,measurement,setting,value
B1,glycan array binding signal (z-score),Fuc(a1-2)Gal(b1-3)GlcNAc,-0.251
same,glycan array binding signal (z-score),[1],0.307
same,glycan array binding signal (z-score),[2],0.158
same,glycan array binding signal (z-score),[3],-0.083
same,glycan array binding signal (z-score),[4],-0.223
same,glycan array binding signal (z-score),[5],-0.525
same,glycan array binding signal (z-score),[6],0.549
same,glycan array binding signal (z-score),[7],-0.367
same,glycan array binding signal (z-score),[8],-0.237
same,glycan array binding signal (z-score),[9],-0.334
same,glycan array binding signal (z-score),[10],0.027
same,glycan array binding signal (z-score),[11],-0.319
same,glycan array binding signal (z-score),[12],0.763
same,glycan array binding signal (z-score),[13],6.91
same,glycan array binding signal (z-score),[14],2.4
same,glycan array binding signal (z-score),Gal(b1-3)GlcNAc,-0.312
same,glycan array binding signal (z-score),Gal(b1-3)GlcNAc(b1-2)Man,-0.189
same,glycan array binding signal (z-score),[15],-0.279
same,glycan array binding signal (z-score),[16],4.26
same,glycan array binding signal (z-score),[17],2.53
same,glycan array binding signal (z-score),[18],6.72
same,glycan array binding signal (z-score),[19],0.459
same,glycan array binding signal (z-score),Gal(b1-4)GlcNAc6P,0.719
same,glycan array binding signal (z-score),Gal3S(b1-3)GalNAc,-0.408
same,glycan array binding signal (z-score),[20],-0.018
same,glycan array binding signal (z-score),Gal6S(b1-3)GlcNAc6S,-0.386
same,glycan array binding signal (z-score),GalNAc(b1-4)GlcNAc,2.94
same,glycan array binding signal (z-score),[21],-0.211
same,glycan array binding signal (z-score),GlcNAc(b1-3)Fuc,2.63
same,glycan array binding signal (z-score),[22],2.54
